# Results reported in PubChem BioAssay (NCI).
# This is part of a sample that, as a whole, favours compounds with a hit. Of some 83,000 tested, about 20% had one in any assay.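 Method: cells in 96-well plates; compound added at one concentration; 48 h incubation; percent growth measured; values under 10 scored active.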 Values without a mark were called inactive. Active and inactive are the calls of the source.
# Test system: HL-60(TB) leukemia
# Assay: NCI-60 one-dose screen, 48 h (100 = growth as untreated, 0 = no growth, -100 = all killed)
# Details: 10 µM unless noted
row,Structure (SMILES),growth
1,CN1C(=O)N(C)C2C1NN=c1s/c(=C\c3ccc(Cl)cc3Cl)c(=O)n12 (stereo not given),-26.9% (active)
2,COc1cc(/C=N/OC(=O)Nc2ccccc2)cc(OC)c1OC,99.2%
3,NC1[C@H](c2c[nH]c3ccccc23)c2c([nH]c3ccccc23)[C@H]1c1c[nH]c2ccccc12 (stereo not given in full),119%
4,O=C1CC2c3cc(-c4cc5ccccc5o4)ccc3CCN2C(=O)N1c1ccccc1 (stereo not given),69.9%
5,CCOc1nc(-c2ccccc2)cc2c(O)c(C(=O)N/N=C/c3ccc(N(C)C)cc3)[nH]c(=O)c12,111%
6,COC(=O)Nc1ccc(NC(=O)OC)cc1,95.9%
7,Cc1cc(N2CCCCCC2)nc(N2CCN(CC(=O)Nc3ccc4c(ccn4Cc4ccccc4)c3)CC2)n1,23.4%
8,Clc1ccc2c(c1)N(CCCN1CCCC1)c1ccccc1S2,17.1%
9,N=C(N)c1ccc(-c2ccc(-c3ccc(Cl)cc3Cl)s2)nc1,-35.7% (active)
10,CC(/C=N/N1C(=O)c2ccccc2C1=O)c1ccccc1 (stereo not given),108%
11,COc1ccc(C[n+]2c3ccccc3n3c4ccc(N)cc4ccc32)c(OC)c1OC,-6.46% (active)
12,CCNc1nc(O)c(/C=C2\C=Nc3ncccc32)s1,-22.4% (active)
13,Cc1nc2sc(C(=O)Nc3cccc(Br)c3C)c(N)c2cc1C(O)c1ccccc1 (stereo not given),-46.6% (active)
14,CCOC(=O)c1cnc2c(C)cc(C)cc2c1NCCCN(C)C,9.86% (active)
15,Cc1c(NC(=O)c2sc3nc4c(cc3c2N)CN(Cc2ccccc2)CC4)cccc1C(F)(F)F,3.22% (active)
16,CCCCCCCCSc1ncnc2c1ncn2CO,94.5%
17,CN1CCC(COc2cnc(-c3cccc(Cn4nc(-c5cccc(C#N)c5)ccc4=O)c3)nc2)CC1,95.3%
18,COc1ccc(-c2nn(C(=O)c3cc(OC)c(OC)c(OC)c3)c3cc(N)ccc23)cc1,5.67% (active)
19,O=C(CCCCCCN1CC(=O)N2[C@@H](c3ccc(Cl)cc3)c3[nH]c4ccccc4c3C[C@H]2C1=O)NO,46.8%
20,COC1NC(Cl)=C(C#N)C(C#N)(C#N)C1(C)C (stereo not given),92.9%

row,Structure (SMILES),growth
1,CC(=O)c1cc(Cl)ccc1O,103%
2,O=C(Oc1cccc2ccccc12)Oc1cccc2ccccc12,88.4%
3,C[C@]1(O)CC(=O)[C@]2(O)C3=C(C=C[C@]2(O)C1)C(=O)c1c(O)cccc1C3=O,-43.8% (active)
4,CCc1c(C(=O)N[C@@H](C(=O)OCc2ccccc2)C(C)O)[nH]c2ccc(Cl)cc12 (stereo not given in full),122%
5,COc1cc(C(=O)/C=C/c2cccc(Nc3ccnc4cc(Cl)ccc34)c2)cc(OC)c1OC,5.47% (active)
6,CCCCNC(=O)NS(=O)(=O)Cc1ccccc1,88.1%
7,Cc1n[nH]c(C)c1-c1c(C)n[nH]c1C,-6.88% (active)
8,CCOC(=O)c1sc2ncnc(Nc3ccc4c(cnn4C(=O)Nc4ccccc4)c3)c2c1C,90.9%
9,O=C(Nc1cccc(Oc2nnc(Cl)c3ccccc23)c1)Nc1ccc(Cl)c(C(F)(F)F)c1,-16.7% (active)
10,CCOC(=O)C1=C(C)NC(=O)NC1c1c(Cl)n(CCCl)c2ccccc12 (stereo not given),117%
11,COc1ccc2c(c1)/C(=C\c1c[nH]c3ccc(OC)cc13)C(=O)N2,20.8%
12,O=C1/C(=C/c2ccc(Cl)cc2)CN(Cc2cn(CCNc3ccnc4cc(Cl)ccc34)nn2)C/C1=C\c1ccc(Cl)cc1,-51.5% (active)
13,CCCS(=O)(=O)c1nc(NC2CC2)cc(-c2ccc3c(ccn3C3CC(C)(C)NC(C)(C)C3)c2)n1,-61.7% (active)
14,Cc1nn(-c2ccccc2)c(-n2ccnc2)c1/C=N/Nc1nc(-c2ccc(F)cc2)cs1,94.4%
15,Cc1cccc(-c2nc(N(C)c3ccc4ncsc4c3)c3ccccc3n2)n1,50.4%
16,Nc1ccc(/C=N/Nc2ccnc3c(O)cccc23)c2cccnc12,17.9%
17,COc1cc(-c2nc(C(=O)NCC(=O)O)nn2-c2ccc(Cl)cc2)cc(OC)c1OC,101%
18,O=S(=O)(NCC[C@@H]1C[C@H]1c1ccc2ccccc2c1)c1ccc(C(F)(F)F)cc1,96.5%
19,O=C(NN1C(=O)c2cc(C(=O)O)c(C(=O)O)cc2C1=O)c1ccncc1,109%
20,COC12C=C/C(=C(/C(=O)OCc3ccncn3)C(=O)CCCCCCCCC3(OC)C=C/C(=C(/C(=O)OCc4ccncn4)C(=O)CCCCCCCC1)O3)O2,-17.1% (active)
